From PubChem
BioA inh: M. tuberculosis BioA enzyme inhibitors, primary screen, biochemical, plate reader, single point, HTS | 0.096% of 360,000 active | AID 602481, 2012 | inhibition, % at 9.99 µM | purified M. tuberculosis BioA enzyme | 7,8-diaminopelargonic acid synthase BioA (Mycobacterium tuberculosis); in the data active = inhibition above about 40%
Y pestis TopoI: Yersinia pestis topoisomerase I inhibitors, primary screen, biochemical, cleavage product accumulation, plate reader, single point; DNA topoisomerase I (Yersinia pestis CO92); Y. pestis Topo-I cleavage product accumulation; activity, % at 10 µM; 0.064% of 360,000 active; in the data active = activity above about 50%, passing the limit was not always enough
Vc quorum ag: inducers of Vibrio cholerae quorum light production without autoinducers, primary screen, BH1578 luxS cqsA deficient, single point | V. cholerae BH1578 lux reporter, luminescence, 6 h | activation, % at 18.7 µM | 0.16% of 350,000 active; in the data active = activation mostly above about 9.7%, no sharp cut-off
TcdB GH inh: TcdB glycohydrolase inhibitors, primary screen, biochemical, single point, plate reader | TcdB glycohydrolase enzymatic assay | inhibition, % at 9.99 µM | 0.24% of 350,000 active | AID 652162, 2013; in the data active = inhibition above about 10%
FadD28 binding: inhibitors of FadD28 bisubstrate probe binding, primary screen, biochemical, fluorescence polarization, single point; Mycobacterium tuberculosis FadD28 fatty-acid-AMP ligase; inhibition, % at 12.5 µM; 0.22% of 360,000 active; in the data active = inhibition above about 8.5%, passing the limit was not always enough
Numbers without * were called inactive; i = inactive; ? = inconclusive; · = not tested or not shown; ! = not active in a repeat. Shown are actives, neighbours in structure and some others; about 0.61% of the full set was active somewhere.

SMILES	BioA inh	Y pestis TopoI	Vc quorum ag	TcdB GH inh	FadD28 binding
COCCNc1cc(N)c([N+](=O)[O-])cc1[N+](=O)[O-]	·	-3	i	11*	-1
C[C@@H]1CN([C@@H](C)CO)C(=O)c2cc(NC(=O)c3ccccc3)ccc2O[C@@H](C)CCCCO[C@@H]1CN(C)S(=O)(=O)c1ccc(Cl)cc1	0	·	·	0	·
CC1(C)NC(=O)N(CCCCOc2ccc3ccccc3c2Cl)C1=O	0	10	-2	·	-5
O=C1C=CC(=O)C2C1C1(Cl)C(Cl)=C(Cl)C2(Cl)C1(Cl)Cl (stereo not given)	9	-28	i	-2	37*
C[C@H]1CCCCO[C@H](CN(C)C(=O)Nc2ccc(C(F)(F)F)cc2)[C@@H](C)CN([C@@H](C)CO)C(=O)c2cc(NC(=O)C3CCCCC3)ccc2O1	2	·	·	-3	·
Clc1ccc(COC(Cn2ccnc2)c2ccc(Cl)cc2Cl)c(Cl)c1 (stereo not given)	-5	60*!	i	1	-8
CC(Oc1ccccc1)C(=O)N(CCC1=CCCCC1)c1c(N)n(Cc2ccccc2)c(=O)[nH]c1=O (stereo not given)	-1	-3	23*	0	-3
CCCC(=O)Nc1ccc2c(c1)OC[C@H](C)N(CC1CCCC1)C[C@@H](C)[C@H](OC)CN(C)C2=O	0	·	·	0	·
COc1ccc(S(=O)(=O)N(C)C[C@H]2OCCCC[C@@H](C)Oc3ccc(NC(=O)Nc4ccccc4)cc3C(=O)N([C@@H](C)CO)C[C@H]2C)cc1	-1	·	·	·	·
CNC[C@@H]1Oc2c(NC(=O)c3nc4ccccc4s3)cccc2C(=O)N([C@H](C)CO)C[C@@H]1C	-1	·	·	-1	·
COc1ccc2c3c(n(C)c2c1)[C@H](CO)N(C(=O)C1CCCC1)CC31CN(C(=O)CC2CC2)C1	·	·	·	0	·
CC(C)(C)OC(=O)NCCCCCc1nnc(SCc2ccccc2)o1	1	57*	i	1	-2
COc1cc2c(cc1OC)C1=NC(=O)CN1C(SCc1ccccc1C)=N2	-1	42	·	·	-5
O=C(Cn1cc(COc2ccc(Cl)c(Cl)c2)nn1)NS(=O)(=O)c1ccccc1OC(F)(F)F	-1	14	0	11*	-1
O=C1NC(=Nc2ccccc2Cl)S/C1=C\c1cccc([N+](=O)[O-])c1O	5	0	i	-1	21*
C=CCOc1cccc(CNc2ccc3[nH]c(=O)[nH]c3c2)c1	0	-1	7	24*	2
Cc1cccc(C(=O)N(Cc2nc3ccccc3c(=O)[nH]2)C2CCCCC2)c1	·	54*	-1	2	-2
CCOC(=O)c1ccc(NCCOC)c([N+](=O)[O-])c1	-3	-1	i	1	-1
CCN(CC)Cc1c[nH]c2ccccc12	0	-5	-1	·	0
O=C1NC(=O)/C(=C/c2ccc(O)cc2)S1	·	0	i	27*	0
O=C(NN1C(=O)/C(=C/c2ccc(O)cc2)SC1=S)c1cccc(O)c1	-26	-10	0	1	19*
CCNC(=O)C[C@H]1CC[C@@H]2[C@H](COc3ccc(NC(=O)c4cccc(OC)c4)cc3C(=O)N2C)O1	-2	·	·	5	·
C[C@@H]1CN([C@H](C)CO)S(=O)(=O)c2ccc(-c3ccc(C#N)cc3)cc2O[C@@H]1CN(C)C(=O)CN(C)C	1	·	·	-1	·
C[C@@H]1CN([C@H](C)CO)C(=O)Cc2cc(NC(=O)Cn3cnnn3)ccc2O[C@H]1CN(C)C(=O)Nc1cccc2ccccc12	0	·	·	·	·
CN(C)S(=O)(=O)c1ccc(NC(=O)c2cc3ccccc3o2)cc1	44*	0	i	·	-6
SMILES	BioA inh	Y pestis TopoI	Vc quorum ag	TcdB GH inh	FadD28 binding
O=C1/C(=C/C=C/c2ccco2)SC(=S)N1c1ccc(O)cc1	·	-15	2	1	18*
COc1ccc(N2C(=O)NC(=O)/C(=C\c3ccc([N+](=O)[O-])s3)C2=O)cc1	·	7	0	0	36*
COc1ccc(S(=O)(=O)N2CCC3(CC2)OCCN3S(=O)(=O)c2cccs2)cc1	-2	4	i	-2	-4
O=C1NC(Cc2ccccc2)c2nc3cc(F)ccc3c(=O)n2-c2cc3ccccc3cc21 (stereo not given)	-1	?	2	0	-3
CCCNC(=O)N1CC2(CN(C(=O)Nc3cccc(F)c3)C2)c2c(n(C)c3cc(OC)ccc23)[C@@H]1CO	·	·	·	1	·
O=c1oc(-c2ccc(O)c(O)c2)cc2cc(O)cc(O)c12	0	-24	-1	2	12*
CCCC1=NN2C(=N)/C(=C\c3cc(C)n(Cc4ccccc4)c3C)C(=O)N=C2S1	-1	8	-1	-1	-1
CCOc1cc(/C=C2\C(=O)N(c3nc(-c4ccc(Br)cc4)cs3)N=C2c2ccccc2)ccc1O	-1	-31	i	·	27*
O=C(C[C@H]1CC[C@H]2[C@@H](COC[C@H](O)CN2C(=O)c2ccccc2F)O1)N1CCN(c2ccccc2)CC1	0	·	·	-2	·
CC=Cc1ccc2n(c1=O)C[C@@H]1[C@@H](CO)[C@H](C(=O)NCC(F)(F)F)N(CC)[C@H]21 (mixture of isomers)	-1	·	·	0	·
COC(=O)[C@@]12CCCCN1[C@H](c1ccc(-c3ccccc3)c(OC)c1)[C@H]1C(=O)N(C)C(=O)[C@H]12	-2	5	i	12*	1
O=S(=O)(c1ccc(F)cc1)N1CCCCN2[C@@H](CO)[C@@H](c3ccc(-c4ccccc4)cc3)[C@@H]2C1	3	·	·	0	·
Cc1cc(NC(=O)c2cc(-c3ccccc3)on2)n(-c2ccccc2)n1	-1	107*	4	·	0
O=C(O)c1ccc(C(=O)Nc2cccc3ccccc23)c(C(=O)O)c1	8	-5	225*	2	1
Cc1nn(C)c(C(=O)N/N=C/c2cccnc2)c1Cl	44*	7	i	0	2
O=C(CN1CCOCC1)NCC[C@H]1CC[C@H](NC(=O)Nc2ccc(C(F)(F)F)cc2)[C@@H](CO)O1	0	·	·	1	·
CCC1=NN2C(=N)/C(=C\c3ccc(SCc4ccco4)o3)C(=O)N=C2S1	-7	-7	i	·	11*
O=C(NC1CCN(Cc2ccccc2)CC1)c1ccc2c(c1)OCCCO2	·	70*	-1	-1	-1
O=C(c1ccc2c(c1)OCO2)N1C[C@H]2[C@@H](c3ccccc31)[C@H](CO)N2Cc1cccnc1	1	·	·	0	·
COCC(=O)Nc1ccc2c(c1)[C@@H]1C[C@@H](CC(=O)N3CCOCC3)O[C@H](CO)[C@@H]1O2	0	·	·	-1	·
CC(C)CC1NC(=O)N(CC(=O)Nc2ccc3c(c2)CCC3)C1=O (stereo not given)	2	7	0	1	-4
Nc1nc2c(c(=O)[nH]1)C(c1ccccc1)C1=C(N2)c2ccccc2C1=O (stereo not given)	-2	-10	i	0	2
